Sampled rows, rich in hits. Any-hit rate of the full collection: about 2%.
IL-2 act: qHTS of IL-2 Activators; IL-2 activation reporter assay, cell-based qHTS; stimulated with anti-CD3/CD4/CD28 beads; in transgenic mouse T cells; activation, % (series mostly up to about 46 µM); 360,000 tested, 0.065% active; AID 652025, 2013; in the data active means activation above about 50%; inconclusive means mostly about 30% to 49%; further: 0% is about no effect
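Readout: EGFP and DsRed signals by fluorescent plate cytometry. Unstimulated transgenic mouse T cells received compound 60 min before antibody-bead stimulation, then incubated 18 h at 37 degrees C.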
ClpP mod: qHTS Assay for Activators of ClpP | purified B. subtilis ClpP, FRET peptide cleavage, 20 min | 340,000 tested, 1.9% active | AID 651965, 2013 | ATP-dependent Clp protease proteolytic subunit (Bacillus subtilis (strain 168)), P80244 | Potency, µM (highest dose often 57.5 µM), without a hit: top-dose activity change, negative = active; active means well fitted falling curve with a large enough effect; inconclusive means small, poorly fitted or top-dose-only effect; inactive means no such curve, though single readings can be large or run the other way; further: potency means the concentration at half of the fitted maximal effect; the source files actives as falling curves though it sought activators and does not explain the sign; nearly all actives have a fitted effect of over 65% in size
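Buffer: 100 mM Tris/HCl pH8, 100 mM KCl, 0.05% low protease BSA, 2.5% glycerol, 0.01% Tween-20. ClpP 10 microg/mL final; 20 min RT; delta FRET normalized to ADEP and DMSO controls.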
PKM2 activator: qHTS Assay for Activators of Human Muscle isoform 2 Pyruvate Kinase. Pyruvate kinase PKM (Homo sapiens), P14618. purified PKM2, Kinase-Glo ATP luminescence, activation; response scale: 0% is enzyme alone, no compound. Potency, µM (highest dose often 57.5 µM), for the others: top-dose activation, actives largely listed as activators. 260,000 tested, 0.34% active. AID 1631, 2009; further: potency means the concentration at half of the fitted maximal effect; on the % scale 0 is the no-effect control and ±100 the full control effect; nearly all actives have a fitted effect of over 55% in size
Target sequence (P14618 whole entry, looked up, canonical isoform): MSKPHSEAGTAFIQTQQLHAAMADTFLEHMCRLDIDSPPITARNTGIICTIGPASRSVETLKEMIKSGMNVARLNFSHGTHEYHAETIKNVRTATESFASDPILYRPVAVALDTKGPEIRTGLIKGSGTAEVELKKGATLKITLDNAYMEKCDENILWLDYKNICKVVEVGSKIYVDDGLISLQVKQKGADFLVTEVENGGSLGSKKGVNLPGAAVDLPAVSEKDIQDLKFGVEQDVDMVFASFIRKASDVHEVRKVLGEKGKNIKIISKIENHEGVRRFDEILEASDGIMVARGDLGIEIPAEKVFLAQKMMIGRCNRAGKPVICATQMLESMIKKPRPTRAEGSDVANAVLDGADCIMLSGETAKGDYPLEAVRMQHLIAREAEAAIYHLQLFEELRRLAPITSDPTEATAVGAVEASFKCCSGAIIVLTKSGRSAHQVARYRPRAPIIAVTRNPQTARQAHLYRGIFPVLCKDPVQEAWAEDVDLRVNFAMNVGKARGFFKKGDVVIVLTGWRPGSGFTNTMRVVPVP
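Kinase-Glo luminescence reports ATP generated from ADP (0.1 mM) and PEP (0.5 mM) by purified hPK-M2 after 1 h at room temperature, pH 7.2 imidazole buffer; intermediate enzyme activity allows detecting inhibitors and activators.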
NPSR antag: qHTS Assay for Antagonists of the Neuropeptide S Receptor: cAMP Signal Transduction | CHO-NPSR cells, cAMP TR-FRET, antagonist mode | Potency, µM (doses to about 38.3 µM), without a hit: at the highest dose activity change, negative = inhibition, hits mostly inhibitors | 220,000 tested, 1% active; further: potency means the concentration at half of the fitted maximal effect; on the % scale 0 is the no-effect control and ±100 the full control effect; nearly all actives have a fitted effect of over 50% in size
An asterisk follows results filed as active; ? = inconclusive; . = not tested or not shown; [ ] = dose if it differs, or a comment. Unless noted, the call rests on the fitted dose curve; in most records, active means well fitted curve in the direction sought with a large enough effect; inconclusive means small, poorly fitted or top-dose-only effect, or another doubt; inactive means no such curve, though single readings can be large; an effect the other way counts as inactive or inconclusive.

SMILES	IL-2 act	ClpP mod	PKM2 activator	NPSR antag
O=C(NCCS(=O)(=O)N1CCc2ccccc2C1)c1ccccc1	2.0	-1.0%	.	.
C[C@@H](OC(=O)c1[nH]cnc1C(=O)NCc1ccc(CNC(=O)OC(C)(C)C)cc1)c1ccccc1	-0.5	1.8%	.	.
Cc1ccc(C)c(OCCC(=O)Nc2cccc(S(=O)(=O)NC3=NCCCCC3)c2)c1	-0.7	-2.7%	.	.
CCOC(=O)c1ccccc1NCN1C(=O)CSC1=O	-0.4	28.2µM*	-17.3%	-11.0%[46.1 µM]
C(=N\NC1=Nc2cccc3cccc1c23)/c1cccnc1	-0.2	.	2.2%	-21.1%
Cc1ccc(C(=O)NCCNC(=O)COc2ccccc2Cl)cn1	-1.0	.	-5.7%	.
Cn1cc(-c2nc3ccccc3[nH]2)c2ccccc21	-2.0	28.2µM*	-5.3%	5.0%[46.1 µM]
Cc1ccc(CNC(=O)C2CC(=O)N(C3CCCCCC3)C2)cc1 (stereo not drawn)	-1.7	-9.2%	-8.2%	20.5%
CCN1CCN(CCCNC(=O)Cn2c(-c3cccs3)cc3cc(F)ccc32)CC1	.	17.8µM*	.	.
O=C1NC(c2ccccc2Cl)Nc2ccccc21 (stereo not drawn)	0.9	25.1µM*	-1.2%	-1.4%[46.1 µM]
COc1ccccc1N1CCN(C(=O)C(=O)c2c(C)n(C)c3ccccc23)CC1	-1.5	-0.6%	.	.
O=C(CCN=C1NS(=O)(=O)c2ccccc21)OCc1nnc(-c2ccc([N+](=O)[O-])cc2)o1	-4.7	28.2µM*	.	.
O=C(Nc1cccnc1)c1cc2c(ccc3ccccc32)o1	-1.9	25.1µM*	-1.7%	-15.2%[46.1 µM]
COC(=O)c1cc2n(n1)CCN(Cc1cccc(OC)c1)C2=O	3.3	.	20µM*	17.8%
O=C(Cn1nnc(-c2ccc3c(c2)OCO3)n1)Nc1ccccc1C(=O)O	-3.3	-17.2%	-17.8%	.
CCOc1ccccc1C=Nc1ccccc1C(=O)Nc1ccccc1	-0.1	-3.4%	-4.3%	-42.7%
CCOC(=O)c1cnn(-c2nc(CC)nc3sc4c(c23)CCC4)c1N	0.0	-1.0%	2.1%	-12.6%[46.1 µM]
COc1ccc(NC(=O)c2sc3nc4c(cc3c2N)CCCCCC4)cc1Cl	.	12.6µM*	.	.
CC1Sc2ccc(S(=O)(=O)CCC(=O)Nc3cc(F)ccc3F)cc2NC1=O (stereo not drawn)	-1.2	1.0%	3.8%	.
CC1(C)Cc2c(ccc3ccccc23)-c2nnc(-c3cccnc3)n21	-1.3	-12.7%	0.4%	4.1%[46.1 µM]
CSCCC(c1nc2ccccc2[nH]1)n1c(=O)c(-c2cc3ccccc3[nH]2)nc2ccccc21 (stereo not drawn)	-0.1	?	.	.
O=C(Nc1ncc([N+](=O)[O-])s1)c1cccc([N+](=O)[O-])c1	-3.8	-0.7%	-27.1%	5.01µM*
CCOC(=O)Cn1c(=N)n(CCOc2ccc(F)cc2)c2ccccc21	-0.6	3.98µM*	-3.4%	-6.9%
COc1ccccc1NS(=O)(=O)c1cc(NC(=O)C(C)C)ccc1N1CCCCC1	-3.2	-4.0%	-0.1%	-48.7%
Cc1cc(C(=O)CN2CCCCC2)c(C)n1-c1ccc(F)cc1	0.0	25.1µM*	-4.6%	16.9%
SMILES	IL-2 act	ClpP mod	PKM2 activator	NPSR antag
Cc1cc(C)c2c(c1)-c1cc(C)nn1C(c1ccc3c(c1)OCO3)N2 (stereo not drawn)	-0.2	31.6µM*	-1.1%	-15.1%[46.1 µM]
COC(=O)c1c(NC(=O)CC2Nc3ccccc3NC2=O)sc(C)c1C (stereo not drawn)	184.7*	-1.3%	0.2%	-11.3%[46.1 µM]
Nc1[nH]n2c(=O)c3c(nc2c1N=Nc1ccc(Cl)cc1)CCCC3	0.3	-0.7%	3.1%	-3.2%[46.1 µM]
Cc1ccc(CNC(=O)CCCCCn2c(=O)[nH]c3ccccc3c2=O)cc1	.	-9.9%	.	.
Cc1ccc(OCC(=O)Nc2cccc(S(=O)(=O)NC3=NCCCCC3)c2)cc1C	-3.3	14.1µM*	-0.5%	.
COc1cccc(/C=N/NC(=O)CSc2nnc(C)n2-c2ccccc2)c1OC	0.5	28.2µM*	1.8%	-6.4%[46.1 µM]
CC1(C)Cc2cccc(OCC(=O)Nc3ccc(S(N)(=O)=O)cc3)c2O1	-3.0	0.7%	.	.
CCCCCC1CCC(c2ccc(C(N)=O)cc2)CC1 (stereo not drawn)	0.2	-2.8%	-1.8%	-3.5%[46.1 µM]
CCCc1cc(=O)n2[nH]c(C)cc2n1	-1.6	31.6µM*	-0.6%	5.2%[46.1 µM]
CC(C)(C)S(=O)(=O)c1c(C(=O)O)cccc1C(=O)O	-1.5	-0.8%	4.0%	8.9%[7.67 µM]
Cn1nnnc1SCCCNCc1cccc(OCc2ccccc2Cl)c1	.	0.6%	.	.

Compound activity (PubChem)
